Test results as given in PubChem BioAssay (Tox21).
Unmarked numbers belong to inactive results. Records with an inconclusive call do not appear. Entries that show only a call come without a potency. The source made the active and inactive calls. Unless noted, calls come from the whole dose curve; as a rule, active = well fitted curve in the direction sought with a large enough effect in the repeat runs; inconclusive = weak or mixed curves; inactive = no such curve, though single readings can be large; an effect the other way counts as inactive or inconclusive.

Legend:
[1] = qHTS assay to identify small molecule agonists of the estrogen receptor alpha (ER-alpha) signaling pathway in the presence of an antagonist - cell viability counter screen (AID 1259386);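 note: cells exposed to compounds for 22 h at 37 °C before the viability read; nearly all actives have a fitted effect of over 30% in size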; note: potency is the fitted concentration of half-maximal effect
Summary of the method: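 The test measures whether compounds kill ER-alpha reporter cells (VM7Luc4E2) under antagonist co-treatment (ICI-182,780, 10.0nM). Fluorescence from CellTiter-Fluor is read after a 22hr exposure.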

[2] = biological target: Progesterone receptor (Homo sapiens) (UniProt P06401); assay: qHTS assay to identify small molecule antagonists of the progesterone receptor (PR) signaling pathway (AID 1346795; active = well fitted inhibition curve with a large enough effect in the signal ratio in the repeat runs, not every such curve was filed as active; the % refers to the signal ratio; note: potency is the fitted concentration of half-maximal effect)
Summary of the method: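 HEK293T PR-UAS-bla reporter cells in charcoal-stripped serum (2%) received compound after a 6 hr settling period, followed by R5020 agonist at 1 nM final; 16 hr incubation preceded the FRET substrate step and fluorescence measurement.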

[3] = qHTS assay to identify small molecule agonists of the progesterone receptor (PR) signaling pathway - cell viability counter screen (AID 1346799; calls by dose curve; note: nearly all actives have a fitted effect of over 45% in size; note: potency is the fitted concentration of half-maximal effect)
Summary of the method: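 Counter screen for cytotoxicity: compound-treated PR-UAS-bla HEK293T cells (16 hr, 37C, 5% CO2) were assayed with CellTiter-Glo, luminescence measured after 30 min at room temperature.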

[4] = qHTS assay to identify small molecule antagonists of the TGF-beta/Smad signaling pathway - cell viability counter screen (AID 1346824); note: nearly all actives have a fitted effect of over 50% in size
Summary of the method: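 SBE-bla HEK 293T cells were plated overnight at 37 C, then given compounds in DMSO plus TGF-beta1 (added as 0.25 ng/mL solution) for 5 hr. After the bla read, CellTiter-Glo was added to the same wells and luminescence read after 30 min at room temperature.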

[5] = qHTS assay to identify small molecule agonists of the TGF-beta/Smad signaling pathway - cell viability counter screen (AID 1346829); note: top concentration of the series differs between compounds; nearly all actives have a fitted effect of over 45% in size
Summary of the method: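 HEK 293T SBE-bla line, 5 hr compound exposure at 37 C, multiplexed CellTiter-Glo viability read by luminescence.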

[6] = qHTS assay to identify small molecule agonists of the TGF-beta/Smad signaling pathway (AID 1346859; active = well fitted activation curve with a large enough effect in the signal ratio in the repeat runs, not every such curve was filed as active; the % refers to the signal ratio; note: series mostly up to about 77 µM)
Summary of the method: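 Smad-responsive beta-lactamase reporter cells (HEK 293T) received compounds from DMSO stocks after overnight attachment, were incubated 5 hr, then treated 2 hr with FRET substrate before dual-emission fluorescence measurement (405 nm excitation).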

[7] = biological target: Thyrotropin-releasing hormone receptor (Homo sapiens) (UniProt P34981); assay: qHTS assay to identify small molecule antagonists of the thyrotropin-releasing hormone receptor (TRHR) signaling pathway (AID 1346877; active = well fitted inhibition curve with a large enough effect in the repeat runs, not every such curve was filed as active; note: series mostly up to about 51 µM)
Summary of the method: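 Overnight-plated (18 h, 37 °C) HEK293 cells expressing TRHR were dye-loaded 2 h, treated with compound, then stimulated with TRH at 1 nM final. Fluorescence intensity was captured every second for 3 min.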

[8] = biological target: Thyrotropin-releasing hormone receptor (Homo sapiens) (UniProt P34981); assay: qHTS assay to identify small molecule agonists of the thyrotropin-releasing hormone receptor (TRHR) signaling pathway (AID 1346891; calls by dose curve; note: potency is the fitted concentration of half-maximal effect;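 for activation: HEK293 cells expressing TRHR with calcium dye readout; series mostly up to about 58 µM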)
Summary of the method: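 Agonist-mode calcium mobilisation screen: TRHR-transfected HEK293 cells cultured overnight (18 h), dye-loaded for 2 h at 37 °C, exposed to compounds, and monitored by fluorescence for 3 min.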

[9] = qHTS assay to identify small molecule antagonists of the progesterone receptor (PR) signaling pathway - cell viability counter screen (AID 1346798); note: nearly all actives have a fitted effect of over 50% in size; note: potency is the fitted concentration of half-maximal effect
Summary of the method: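 Same-well multiplex: after 16 hr at 37C with compound and R5020 stimulation, HEK293T cells carrying a UAS-bla reporter received LiveBLAzer substrate (2 hr RT), then CellTiter-Glo (30 min RT) for luminescent viability.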

[10] = biological target: Progesterone receptor (Homo sapiens) (UniProt P06401); assay: qHTS assay to identify small molecule agonists of the progesterone receptor (PR) signaling pathway (AID 1346784; calls by dose curve; note: nearly all actives have a fitted effect of over 30% in size)
Summary of the method: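 Agonist mode, quantitative HTS format in a HEK 293T line expressing a UAS-controlled beta-lactamase reporter; 16 hr compound exposure at 37C in 2% charcoal-stripped FBS, then LiveBLAzer B/G FRET fluorescence.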

Thyrotropin-releasing hormone receptor (Homo sapiens), sequence (P34981 whole entry, looked up): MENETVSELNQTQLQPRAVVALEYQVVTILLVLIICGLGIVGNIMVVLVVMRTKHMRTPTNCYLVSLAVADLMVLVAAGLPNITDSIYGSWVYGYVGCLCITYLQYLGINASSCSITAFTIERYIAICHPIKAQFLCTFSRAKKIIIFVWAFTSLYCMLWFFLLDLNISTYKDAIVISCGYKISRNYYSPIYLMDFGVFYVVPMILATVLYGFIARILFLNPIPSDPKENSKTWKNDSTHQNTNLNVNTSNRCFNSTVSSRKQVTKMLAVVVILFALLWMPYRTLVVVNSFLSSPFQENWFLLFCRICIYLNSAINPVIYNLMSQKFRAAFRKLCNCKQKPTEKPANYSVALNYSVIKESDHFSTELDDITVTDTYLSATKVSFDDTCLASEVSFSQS
Progesterone receptor (Homo sapiens), sequence (P06401 whole entry, looked up): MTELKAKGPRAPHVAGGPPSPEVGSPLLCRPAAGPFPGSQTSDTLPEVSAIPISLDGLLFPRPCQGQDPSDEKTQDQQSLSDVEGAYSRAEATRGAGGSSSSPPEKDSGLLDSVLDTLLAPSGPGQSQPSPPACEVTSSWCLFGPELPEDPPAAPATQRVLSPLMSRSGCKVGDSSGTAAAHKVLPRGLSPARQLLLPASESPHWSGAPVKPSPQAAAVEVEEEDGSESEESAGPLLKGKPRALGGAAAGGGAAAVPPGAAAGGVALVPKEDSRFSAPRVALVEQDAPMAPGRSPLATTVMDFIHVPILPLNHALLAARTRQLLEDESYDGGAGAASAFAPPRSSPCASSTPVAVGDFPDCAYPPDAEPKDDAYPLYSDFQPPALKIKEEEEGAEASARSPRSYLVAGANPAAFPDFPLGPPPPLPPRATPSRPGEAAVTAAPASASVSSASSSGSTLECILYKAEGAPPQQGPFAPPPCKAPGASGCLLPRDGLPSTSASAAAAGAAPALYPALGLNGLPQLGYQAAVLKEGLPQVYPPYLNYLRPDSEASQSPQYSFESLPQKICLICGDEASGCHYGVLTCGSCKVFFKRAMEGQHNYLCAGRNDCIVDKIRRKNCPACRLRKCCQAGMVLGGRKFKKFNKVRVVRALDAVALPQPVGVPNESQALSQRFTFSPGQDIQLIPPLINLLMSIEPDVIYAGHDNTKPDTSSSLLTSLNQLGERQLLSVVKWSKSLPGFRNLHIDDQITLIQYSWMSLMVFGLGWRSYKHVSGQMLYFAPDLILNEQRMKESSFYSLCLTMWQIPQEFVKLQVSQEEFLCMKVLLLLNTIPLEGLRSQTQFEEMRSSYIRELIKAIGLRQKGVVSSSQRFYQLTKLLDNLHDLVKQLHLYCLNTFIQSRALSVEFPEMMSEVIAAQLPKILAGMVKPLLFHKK

SMILES | Potency [1] | Potency [2] | Potency [3] | Potency [4] | outcome [5] | Potency [6] | outcome [7] | Potency [8] | Potency [9] | Potency [10]
C1CCCNCCC1 | inactive | inactive | inactive | inactive | inactive | inactive | – | – | – | –
CN1Cc2cc(C(=O)N3CCC(C4CCNCC4)CC3)ccc2NC(CC(=O)O)C1=O (stereo unspecified) | inactive | inactive | inactive | inactive | inactive | inactive | inactive | inactive | – | –
Clc1ccc(Cn2c(CN3CCCC3)nc3ccccc32)cc1 | inactive | – | 7.5 µM (active) | inactive | inactive | – | inactive | inactive | 6.68 µM (active) | –
COCC(C)OC(C)=O (stereo unspecified) | inactive | – | – | inactive | inactive | – | – | – | inactive | –
COc1ccc(S(=O)(=O)N2C(=O)[C@@](c3ccccc3OC)(N3C[C@H](O)C[C@H]3C(=O)N(C)C)c3cc(Cl)ccc32)c(OC)c1 | 27.3 µM (active) | 54.5 µM (active) | – | inactive | inactive | – | inactive | inactive | – | –
CC(CC=O)c1ccccc1 (stereo unspecified) | inactive | – | inactive | inactive | inactive | inactive | inactive | inactive | inactive | –
C[C@@H]1C[C@H]2[C@@H]3CCC4=CC(=O)C=C[C@]4(C)[C@@]3(F)[C@@H](O)C[C@]2(C)[C@@]1(O)C(=O)COC(=O)c1ccncc1 | inactive | – | inactive | inactive | inactive | inactive | – | – | inactive | –
CN(C)CCOC(c1ccccc1)c1ccc(Br)cc1 (stereo unspecified) | inactive | – | 16.8 µM (active) | – | inactive | inactive | inactive | inactive | 13.3 µM (active) | –
CCN(CC)c1ccc2c(-c3ccccc3C(=O)O)c3ccc(=[N+](CC)CC)cc-3oc2c1 | 6.11 µM (active) | inactive | – | inactive | inactive | inactive | inactive | 34.7 µM (active) | – | –
Cc1cc(N)c2cc(NC(=O)Nc3ccc4nc(C)cc(N)c4c3)ccc2n1 | inactive | – | – | inactive | inactive | inactive | inactive | inactive | – | –
C#Cc1cccc(Nc2ncnc3cc(OCCOC)c(OCCOC)cc23)c1 | – | inactive | inactive | inactive | inactive | – | – | – | – | –
CN(C)CCN(Cc1ccccc1)c1ccccn1 | inactive | – | – | inactive | inactive | inactive | inactive | inactive | – | –
CCCCc1nc2cccnc2n1Cc1ccc(-c2ccccc2-c2nnn[nH]2)cc1 | – | – | inactive | – | inactive | – | inactive | inactive | inactive | inactive
COC(=O)C1=C(C)NC(COC(N)=O)=C(C(=O)OC(C)C)C1c1cccc(Cl)c1Cl (stereo unspecified) | inactive | – | – | – | inactive | – | – | – | – | –
CC(C)CC(=O)C1C(=O)c2ccccc2C1=O | – | inactive | – | inactive | inactive | inactive | inactive | inactive | – | inactive
CCCCC/C=C\C/C=C\CCCCCCCC(=O)NC(C)c1ccccc1 (stereo unspecified) | – | – | – | inactive | inactive | – | inactive | inactive | – | inactive
Clc1ccc2c(c1)CCc1cccnc1C2=C1CCNCC1 | inactive | – | – | – | inactive | inactive | – | – | – | –

SMILES | Potency [1] | Potency [2] | Potency [3] | Potency [4] | outcome [5] | Potency [6] | outcome [7] | Potency [8] | Potency [9] | Potency [10]
CCOc1ccc(N)c([N+](=O)[O-])c1 | – | – | inactive | inactive | inactive | inactive | inactive | inactive | – | inactive
COS(=O)(=O)C(F)(F)F | inactive | – | – | inactive | inactive | inactive | inactive | inactive | – | –
COc1ccc(C(=O)Nc2nc3ccccc3c(NCc3ccccc3)c2C#N)cc1 | – | inactive | – | inactive | inactive | – | – | – | inactive | inactive
O=C(Cl)c1cc(C(=O)Cl)cc(C(=O)Cl)c1 | inactive | – | inactive | – | inactive | inactive | inactive | inactive | – | –
O=C(O)c1nc(Cl)c(Cl)c(Cl)c1Cl | – | – | inactive | inactive | inactive | – | inactive | inactive | inactive | –
O=C(O)C1(C(=O)Nc2ccc(Cl)cc2Cl)CC1 | inactive | – | – | inactive | inactive | – | inactive | inactive | – | –
CCCCNc1ccc(C(=O)OCCOCCOCCOCCOCCOCCOCCOCCOCCOC)cc1 | – | inactive | – | inactive | inactive | inactive | inactive | inactive | – | inactive
CC[N+](C)(CC)CCOC(=O)C(O)(c1ccccc1)C1CCCCC1 (stereo unspecified) | – | inactive | inactive | inactive | inactive | inactive | – | – | inactive | inactive
C=C1C(=C/C=C2\CCC[C@]3(C)[C@@H]([C@H](C)/C=C/[C@@H](O)C4CC4)CC[C@@H]23)C[C@@H](O)C[C@@H]1O | – | 11.9 µM (active) | – | inactive | inactive | inactive | – | – | – | inactive
CCCCC1=NC2(CCCC2)C(=O)N1Cc1ccc(-c2ccccc2-c2nn[nH]n2)cc1 | – | inactive | inactive | inactive | inactive | inactive | – | – | inactive | inactive
Brc1c2ccccc2cc2ccccc12 | inactive | – | – | – | inactive | – | – | – | – | –
Nc1ccc([N+](=O)[O-])c(C(F)(F)F)c1 | – | – | – | – | inactive | inactive | inactive | inactive | inactive | inactive
C=C(C)C(=O)OCCOCC | – | inactive | inactive | inactive | inactive | inactive | inactive | inactive | – | inactive
O=C(O)CC(=O)C(=O)O | – | – | inactive | inactive | inactive | – | – | – | – | inactive
Cn1c(=O)cc(Oc2ccc(F)cc2F)c2cnc(NCC(C)(C)O)nc21 | – | – | – | inactive | inactive | inactive | – | – | – | –
CC(=O)c1ccc2c(c1)N(CCCN1CCC(CCO)CC1)c1ccccc1S2 | – | – | – | inactive | inactive | inactive | – | – | – | inactive
